Screens (PubChem)
Coupling enz: inhibits coupling enzyme system, counter-screen for aldolase hits; hit rate 0.67% among 290,000; AID 2472; activity change, negative = inhibition, % at 58.2 µM, hits read low; coupling enzyme system counterscreen, AmpLite Red fluorescence; in the data active means activity change below about -30%
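Fluorescence at 525 nm excitation and 598 nm emission measured inhibition of the coupled detection system without aldolase. Compounds (at 57.5 uM final) were preincubated 10 min at room temperature with coupling enzyme reagent before a 20 min substrate/AmpLite Red step.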
Sfp inh: blocks B. subtilis Sfp PPTase activity; Biochemical Sfp PPTase activity, qHTS; Potency, µM, inactives show largest response in the series, negative = inhibition, usual class: inhibitors; hit rate 3.5% among 310,000; AID 1490;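 further: the enzyme is Sfp with the accession as filed and its product quenches rhodamine fluorescence; potency means the concentration at half of the fitted maximal effect; 0% = enzyme reaction without inhibitor and -100% = no enzyme wells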
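Sfp 15 nM + cpd, 15 min RT; start w/ rhodamine-CoA 5 uM, BHQ-2-YbbR 12.5 uM (final); 50 mM Hepes pH 7.6, 10 mM MgCl2, 0.01% NP-40, 0.01% BSA; read 525/598 nm at 0 and 30 min.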
Tau fibril FP: tau fibrillization inhibition (FP) | P10636 | K18 P301L tau heparin fibrillization, Alexa594 FP, 6 h | Potency, µM (top dose mostly 57.7 µM), for inactives: top-dose activity, negative = inhibition, hits mostly inhibitors | hit rate 0.39% among 280,000 | AID 1468; further: potency means the concentration at half of the fitted maximal effect; nearly all actives have a fitted effect of over 55% in size
Target sequence (P10636 561-689 P618L limits assumed): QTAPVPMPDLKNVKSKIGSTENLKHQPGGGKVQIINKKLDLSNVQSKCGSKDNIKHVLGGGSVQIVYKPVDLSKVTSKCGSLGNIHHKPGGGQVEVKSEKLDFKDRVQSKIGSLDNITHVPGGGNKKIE
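Quantitative HTS format: compounds meet 15 uM recombinant K18 P301L tau and Alexa 594-tau tracer in 100 mM sodium acetate pH 7; 20 uM heparin triggers fibrillization at 37 C over 6 hr; FP gives the signal.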
Tau fluor cs: counter-screen for tau fibril formation inhibitors; tau K18 P301L Alexa594 fluorescence, heparin fibrillization; Potency, µM (top dose mostly 57.7 µM), for inactives: top-dose activity change, negative = decrease; hit rate 0.93% among 280,000; further: potency means the concentration at half of the fitted maximal effect; nearly all actives have a fitted effect of over 55% in size
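Human tau K18 P301L (15 uM unlabeled, 0.24 uM Alexa 594-labeled) in 100 mM sodium acetate pH 7 with 20 uM heparin, 6 hr at 37 C. ThT 30 uM added, 1 hr ambient; Alexa 594 FP and total fluorescence read at 555/632 nm.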
Tau ThT inhib: inhibitors of human tau fibril formation, thioflavin T binding; Potency, µM (top dose mostly 57.4 µM), inactives show at the top dose activity, negative = inhibition, hits mostly inhibitors; AID 1460; recombinant tau K18 P301L (four-repeat tau fragment), heparin-induced fibrillization, ThT fluorescence; P10636; hit rate 2.1% among 270,000; further: potency means the concentration at half of the fitted maximal effect; nearly all actives have a fitted effect of over 55% in size
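Heparin-induced (20 uM) aggregation of recombinant human K18 P301L tau, 15 uM unlabeled with 0.24 uM labeled, pH 7 acetate buffer, 6 hr at 37 C with compound. Fibrils quantified by 30 uM ThT fluorescence after 1 hr ambient incubation.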
Active calls of the source: *; ! = a repeat was not active; [ ] = another dose, or the depositor's remark. Only some compounds are listed: those with a hit (about 5.2% of all), similar ones and a draw of the others. Unless noted, the call rests on the fitted dose curve; in most records, active means well fitted curve in the direction sought with a large enough effect; inconclusive means small, poorly fitted or top-dose-only effect, or another doubt; inactive means no such curve, though single readings can be large; an effect the other way counts as inactive or inconclusive. Unless noted, on the % scale 0 is the no-effect control and ±100 the full control effect.

O=C(CSc1nc2cc(S(=O)(=O)N3CCOCC3)ccc2o1)Nc1c(F)cccc1F was read as Coupling enz 5, Sfp inh 13µM*, Tau fibril FP -16%, Tau fluor cs -14% and Tau ThT inhib inconclusive.
Screening CC1(C)Cc2c(C#N)c(NCCc3ccccc3)nc(-c3ccco3)c2CO1 returned Coupling enz -2, Sfp inh 50µM*, Tau fibril FP -4%, Tau fluor cs 2% and Tau ThT inhib inconclusive.
`N#C/C(=C/c1ccc2c(c1)OCO2)C(=O)NCCc1c[nH]c2ccccc12` gave Coupling enz -3, Sfp inh 6%, Tau fibril FP 5%, Tau fluor cs 20µM*[quencher] and Tau ThT inhib 13µM*.
O=c1ccn(-c2cccc(C(F)(F)F)c2)nc1-c1ccn(-c2ccccc2)n1 was read as Coupling enz -38*, Sfp inh -1%, Tau fibril FP -5%, Tau fluor cs -16% and Tau ThT inhib -12%.
For CCc1cccc(C)c1NC(=O)c1ccc2c(c1)CCN2S(=O)(=O)c1ccc(Cl)cc1 the results were Tau fibril FP -5%, Tau fluor cs -10% and Tau ThT inhib -1%.
For CSc1nnc2n(C3CCCCC3)c(=O)c3c4c(sc3n12)CCCC4 the results were Coupling enz 0, Sfp inh 7%, Tau fibril FP 4%, Tau fluor cs -2% and Tau ThT inhib -1%.
For Cc1nn2c(C)c(C(=O)NCC(C)c3ccccc3)cnc2c1-c1ccccc1 (stereo not drawn) the results were Tau fibril FP -1%, Tau fluor cs -13% and Tau ThT inhib inconclusive.
Cn1c2c(c(=O)n(C)c1=O)C(c1ccccc1F)C(C#N)=C(N)O2 (stereo not drawn) was read as Coupling enz 1, Sfp inh -22%, Tau fibril FP inconclusive, Tau fluor cs -19% and Tau ThT inhib 20µM*.
Oc1ccc(N=Nc2n[nH]c(-c3ccc(Cl)cc3)n2)cc1 was read as Coupling enz -2, Sfp inh 12%, Tau fibril FP 4%, Tau fluor cs inconclusive and Tau ThT inhib 1.8µM*.
For O=C(CN1CCN(c2ccc(O)cc2)CC1)Nc1ccc(SC(F)F)cc1 the results were Coupling enz -10, Sfp inh 35µM*, Tau fibril FP 11%, Tau fluor cs -30% and Tau ThT inhib inconclusive.
Oc1ccc(N=Nc2ccc3c(c2)OCO3)c2ccccc12 was read as Coupling enz -3, Sfp inh 15%, Tau fibril FP inconclusive, Tau fluor cs -20% and Tau ThT inhib 0.89µM*.
`CN(CCOc1ccccc1)CC(=O)Nc1ccc(S(=O)(=O)N2CCCC2)cc1` gave Coupling enz 2, Sfp inh 56µM*, Tau fibril FP 7%, Tau fluor cs -19% and Tau ThT inhib -10%.
CCc1cc(-c2n[nH]c(=S)n2-c2cccc(C)c2)cs1 was read as Coupling enz 4, Sfp inh 50µM*, Tau fibril FP 2%, Tau fluor cs -16% and Tau ThT inhib -19%.
`CC(=O)C1=C(C)NC(SCc2cccc3ccccc23)=C(C#N)C1c1ccco1` (stereo not drawn) gave Coupling enz 0, Sfp inh 50µM*, Tau fibril FP inconclusive, Tau fluor cs inconclusive and Tau ThT inhib -17%.
COc1ccc(NC(=O)CSc2nc3ccccc3n2CC(=O)N(C)C2CCCCC2)cc1 was read as Tau fibril FP 6%, Tau fluor cs -1% and Tau ThT inhib -3%.
Screening CCN=C1NN=C(c2cc(C)n(CCc3ccccc3)c2C)CS1 returned Coupling enz -3, Sfp inh 50µM*, Tau fibril FP -12%, Tau fluor cs -18% and Tau ThT inhib inconclusive.
For O=C(OCn1ncc(Cl)c(Cl)c1=O)c1ccc(C(F)(F)F)cc1 the results were Coupling enz -2, Sfp inh 0%, Tau fibril FP -13%, Tau fluor cs -12% and Tau ThT inhib 32µM*.
Screening CC(=O)Nc1cccc(C(=O)OC(C(=O)c2ccc(C)c(C)c2)c2ccccc2)c1 (stereo not drawn) returned Coupling enz 4, Sfp inh 17%, Tau fibril FP 16µM*, Tau fluor cs inconclusive and Tau ThT inhib 5%.
For COCCN1Cc2cc3cc(C)ccc3nc2SC1=Nc1cccc(OC)c1 the results were Coupling enz -1, Sfp inh -19%, Tau fibril FP -7%, Tau fluor cs inconclusive and Tau ThT inhib inconclusive.
For Cn1nnc(NC(=S)NC(=O)c2cc3ccccc3o2)n1 the results were Coupling enz -7, Sfp inh 50µM*, Tau fibril FP -1%, Tau fluor cs 10% and Tau ThT inhib 1%.
Screening Cc1cc(-c2ccc(C)c(S(=O)(=O)NC(c3cccs3)C(C)C)c2)on1 (stereo not drawn) returned Tau fibril FP -2%, Tau fluor cs inconclusive and Tau ThT inhib -6%.
Screening CC1(OC(=O)C2CCCC2)C(=O)C=C2C=C(c3ccsc3)N(CCc3c[nH]c4ccccc34)C=C2C1=O (stereo not drawn) returned Coupling enz -10, Sfp inh -13%, Tau fibril FP inconclusive, Tau fluor cs 0%[11.6 µM] and Tau ThT inhib 4.5µM*!.
`CCOC(=O)N/N=C/c1ccccc1-c1cc(OC)ccc1OC` gave Coupling enz 2, Sfp inh 1%, Tau fibril FP -8%, Tau fluor cs -7% and Tau ThT inhib -10%.
Cc1ccc(NC(=O)CSc2nncn2C)c(C)c1 was read as Tau fibril FP -4%, Tau fluor cs -8% and Tau ThT inhib -4%.
`CC1Cc2cc(S(=O)(=O)CCC(=O)Nc3ccc(F)cc3Cl)ccc2N1C(=O)C1CC1` (stereo not drawn) gave Tau fibril FP -2%, Tau fluor cs -5% and Tau ThT inhib 4%.
`COC(=O)Nc1sc2c(c1C(=O)NC1CC1)CCCCCC2` gave Coupling enz 2, Sfp inh 32µM*, Tau fibril FP 2%, Tau fluor cs -7% and Tau ThT inhib -10%.
For O=C(Nc1cccc(Cl)c1Cl)c1cc2nc(-c3ccc4c(c3)OCO4)cc(C(F)(F)F)n2n1 the results were Tau fibril FP -7%, Tau fluor cs -10% and Tau ThT inhib -9%.
Screening O=C(NC1CCCC1)C(c1ccncc1)N(Cc1cccs1)C(=O)c1csnn1 (stereo not drawn) returned Coupling enz -20, Sfp inh 20µM*, Tau fibril FP inconclusive, Tau fluor cs inconclusive and Tau ThT inhib inconclusive.
`Clc1ccccc1-c1nc(NCc2cccs2)c2ccccc2n1` gave Coupling enz 3 and Sfp inh 2%.
O=C(Cn1c(=O)oc2ccccc21)Nc1nc(-c2ccccc2)cs1 was read as Coupling enz 1, Sfp inh 2%, Tau fibril FP -15%, Tau fluor cs -12% and Tau ThT inhib 3%.
O=C(CNC(=O)Cc1ccccc1)N=Nc1c(O)[nH]c2ccccc12 was read as Coupling enz 0 and Sfp inh 15%.
